From PubChem BioAssay AID1159580 (chemical genetic matrix, 2015)
Values joined by “and” are separate entries in the source; they are usually repeats but may differ in a detail not shown here. Equal entries are not always repeated. Screen size: about 5,500 compounds; about 2,000 (36%) were called active. Inconclusive results (about 18%) are left out. Rule as the data show it: active = normalized growth mostly below about 0.91 (no sharp cut-off); inconclusive = no clear call, values can overlap the other calls; inactive = mostly above about 0.92. Some of the results follow.

Assay: chemical genetic growth profiling, strain panel (AID 1159580);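 also: tested at 20 µM; growth read once vehicle control cultures reached saturation at 30 °C; 1 = growth at the plate median or of vehicle wells; lower values mean less growth of the strain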
Details: growth OD

Measured: normalized growth

CCN(CC)CCCC(C)Nc1ccnc2cc(Cl)ccc12 (stereo not drawn)
inactive: S. cerevisiae deletion strains, locus YJR075W, strain HOC1, active compounds read low 1.03 and 1.01 | S. cerevisiae deletion strains, locus YKL009W, strain mrt4, active compounds read low 1.03 | S. cerevisiae deletion strains, locus YKL068W, active compounds read low 1.01 | S. cerevisiae deletion strains, locus YKL085W, strain MDH1 (second series), active compounds read low 0.998 | S. cerevisiae deletion strains, locus YKL085W, strain MDH1, active compounds read low 0.998 | S. cerevisiae deletion strains, locus YKL160W, strain elf1, active compounds read low 1.03 | S. cerevisiae deletion strains, locus YKR001C, strain vps1, active compounds read low 1.01 | S. cerevisiae deletion strains, locus YKR026C, strain gcn3, active compounds read low 1.03 | S. cerevisiae deletion strains, locus YKR091W, strain srl3, active compounds read low 1.02 | S. cerevisiae deletion strains, locus YLL001W, strain dnm1, active compounds read low 1.02 | S. cerevisiae deletion strains, locus YLL026W, active compounds read low 1.01 | S. cerevisiae deletion strains, locus YLL041C, strain sdh2, active compounds read low 1.02 | S. cerevisiae deletion strains, locus YLR027C, strain aat2, active compounds read low 1.01 | S. cerevisiae deletion strains, locus YLR039C, strain RIC1, active compounds read low 1.04 | S. cerevisiae deletion strains, locus YLR058C, strain SHM2, active compounds read low 1.03 | S. cerevisiae deletion strains, locus YLR102C, strain apc9, active compounds read low 1 | S. cerevisiae deletion strains, locus YLR113W, strain HOG1, active compounds read low 0.947 | S. cerevisiae deletion strains, locus YLR221C, strain rsa3, active compounds read low 1.03 | S. cerevisiae deletion strains, locus YLR258W, strain gsy2, active compounds read low 1.01 | S. cerevisiae deletion strains, locus YLR262C, strain YPT6 (second series), active compounds read low 1.01 | S. cerevisiae deletion strains, locus YLR262C, strain YPT6, active compounds read low 1.01 | S. cerevisiae deletion strains, locus YLR268W, strain sec22, active compounds read low 0.998 | S. cerevisiae deletion strains, locus YLR320W, strain mms22, active compounds read low 1.01 | S. cerevisiae deletion strains, locus YLR330W, strain CHS5, active compounds read low 1.02 | S. cerevisiae deletion strains, locus YLR342W, strain FKS1 (second series), active compounds read low 1.03 | S. cerevisiae deletion strains, locus YLR342W, strain FKS1, active compounds read low 1.03 | S. cerevisiae deletion strains, locus YLR357W, strain rsc2, active compounds read low 1.05 | S. cerevisiae deletion strains, locus YLR370C, strain arc18, active compounds read low 1.02 | S. cerevisiae deletion strains, locus YLR371W, strain rom2, active compounds read low 1.02 | S. cerevisiae deletion strains, locus YLR384C, strain iki3, active compounds read low 1.03 | S. cerevisiae deletion strains, locus YLR418C, strain cdc73, active compounds read low 1.07 | S. cerevisiae deletion strains, locus YML016C, strain PPZ1, active compounds read low 1.01 | S. cerevisiae deletion strains, locus YML032C, strain rad52, active compounds read low 0.996 | S. cerevisiae deletion strains, locus YML120C, strain ndi1, active compounds read low 1.01 | S. cerevisiae deletion strains, locus YML124C, strain tub3, active compounds read low 1 | S. cerevisiae deletion strains, locus YMR058W, strain fet3, active compounds read low 1 | S. cerevisiae deletion strains, locus YMR078C, strain ctf18, active compounds read low 1.02 | S. cerevisiae deletion strains, locus YMR125W, strain sto1, active compounds read low 1.03 | S. cerevisiae deletion strains, locus YMR129W, active compounds read low 1.02 | S. cerevisiae deletion strains, locus YMR205C, strain PFK2, active compounds read low 1.04 | S. cerevisiae deletion strains, locus YMR223W, strain ubp8, active compounds read low 1.03 | S. cerevisiae deletion strains, locus YMR231W, strain pep5, active compounds read low 1.02 | S. cerevisiae deletion strains, locus YMR307W, strain GAS1, active compounds read low 1.04 | S. cerevisiae deletion strains, locus YNL067W, strain RPL9B, active compounds read low 1.03 | S. cerevisiae deletion strains, locus YNL071W, strain lat1, active compounds read low 1 | S. cerevisiae deletion strains, locus YNL128W, strain TEP1, active compounds read low 1.04 | S. cerevisiae deletion strains, locus YNL153C, strain GIM3, active compounds read low 1.04 | S. cerevisiae deletion strains, locus YNL175C, strain NOP13, active compounds read low 1.01 | S. cerevisiae deletion strains, locus YNL183C, strain NPR1, active compounds read low 0.918 | S. cerevisiae deletion strains, locus YNL197C, strain WHI3, active compounds read low 0.99 | S. cerevisiae deletion strains, locus YNL209W, strain ssb2, active compounds read low 1.01 | S. cerevisiae deletion strains, locus YNL224C, strain SQS1, active compounds read low 1 | S. cerevisiae deletion strains, locus YNL233W, strain BNI4, active compounds read low 1.03 | S. cerevisiae deletion strains, locus YNL248C, strain rpa49, active compounds read low 1.04 | S. cerevisiae deletion strains, locus YNL250W, strain rad50, active compounds read low 1.02 | S. cerevisiae deletion strains, locus YNL271C, strain bni1, active compounds read low 1.01 | S. cerevisiae deletion strains, locus YNL298W, strain CLA4, active compounds read low 1.01 | S. cerevisiae deletion strains, locus YNL307C, strain MCK1, active compounds read low 1.02 | S. cerevisiae deletion strains, locus YNL322C, strain KRE1 (second series), active compounds read low 1.05 | S. cerevisiae deletion strains, locus YNR049C, strain mso1, active compounds read low 1.02 | S. cerevisiae deletion strains, locus YNR052C, strain pop2, active compounds read low 1.01 | S. cerevisiae deletion strains, locus YOL006C, strain TOP1, active compounds read low 1.14 | S. cerevisiae deletion strains, locus YOL012C, strain htz1 2.16 | S. cerevisiae deletion strains, locus YOL147C, strain pex11, active compounds read low 1 | S. cerevisiae deletion strains, locus YOR001W, strain rrp6, active compounds read low 1.03 | S. cerevisiae deletion strains, locus YOR061W, strain CKA2, active compounds read low 1.01 | S. cerevisiae deletion strains, locus YOR069W, strain VPS5, active compounds read low 1.01 | S. cerevisiae deletion strains, locus YOR070C, strain gyp1, active compounds read low 1.02 | S. cerevisiae deletion strains, locus YOR080W, strain dia2, active compounds read low 1.06 | S. cerevisiae deletion strains, locus YOR083W, strain WHI5 (second series), active compounds read low 0.986 | S. cerevisiae deletion strains, locus YOR083W, strain WHI5, active compounds read low 1.02 | S. cerevisiae deletion strains, locus YOR106W, strain vam3, active compounds read low 1.03 | S. cerevisiae deletion strains, locus YOR136W, strain idh2, active compounds read low 1.01 | S. cerevisiae deletion strains, locus YOR144C, strain elg1, active compounds read low 0.993 | S. cerevisiae deletion strains, locus YOR184W, strain ser1, active compounds read low 1.03 | S. cerevisiae deletion strains, locus YOR231W, strain MKK1, active compounds read low 0.953 | S. cerevisiae deletion strains, locus YOR265W, strain rbl2, active compounds read low 1.02 | S. cerevisiae deletion strains, locus YOR270C, strain vph1, active compounds read low 1.01 | S. cerevisiae deletion strains, locus YOR290C, strain snf2, active compounds read low 1.01 | S. cerevisiae deletion strains, locus YOR316C, strain cot1, active compounds read low 1.01 | S. cerevisiae deletion strains, locus YPL051W, strain arl3, active compounds read low 1.02 | S. cerevisiae deletion strains, locus YPL055C, strain LGE1, active compounds read low 1.03 and 1.01 | S. cerevisiae deletion strains, locus YPL078C, strain atp4, active compounds read low 1.02 | S. cerevisiae deletion strains, locus YPL106C, strain sse1, active compounds read low 1.05 | S. cerevisiae deletion strains, locus YPL240C, strain hsp82, active compounds read low 1.02 | S. cerevisiae deletion strains, locus YPL241C, strain CIN2, active compounds read low 1.01 | S. cerevisiae deletion strains, locus YPL256C, strain CLN2, active compounds read low 0.945 | S. cerevisiae deletion strains, locus YPR119W, strain clb2, active compounds read low 1.01 | S. cerevisiae deletion strains, locus YPR141C, strain kar3, active compounds read low 1.01 | S. cerevisiae deletion strains, locus YPR163C, strain tif3, active compounds read low 0.999 | S. cerevisiae deletion strains, locus YPR167C, strain met16, active compounds read low 1.01 | S. cerevisiae deletion strains, strain wtn01, active compounds read low 1.03 | S. cerevisiae strains, strain wild type, active compounds read low 1.01
